# Experimental data: PubChem BioAssay AID1508622 (National Center for Advancing Translational Sciences (NCATS), 2021)
# Activity calls are given as the source filed them. Calls come from the whole dose curve; as a rule, active = well fitted activation curve with a large enough effect; inconclusive = small, poorly fitted or top-dose-only effect; inactive = no such curve, though single readings can be large or run the other way.
# Test: Confirmatory qHTS for Identification of Small Molecule Activators of Huntingtin-Antisense Promoter Activity
# Conditions: HEK293 HTT-AS promoter firefly luciferase reporter, 24 h; series mostly up to 57.5 µM; activity change, positive = activation: at the top concentration
# Procedure, shortened: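 2,500 luciferase reporter HEK293 cells/well; 24 h culture; cpds up to 57.5 uM final, PTC124 50 uM ctrl; 24 h, 37C; Dual-Glo FLuc reagent, 10 min RT; lum. Norm.: vehicle 0%, zero RLU -100%.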
# Potency is the fitted concentration of half-maximal effect.
SMILES,"activity change, positive = activation",Potency
CCc1c(C)nc2nncn2c1NCc1ccc(OC)cc1,-50.3% (inactive),–
COc1ccccc1NC(=O)CSc1nnc(NC(=O)Nc2ccc(C)cc2)s1,-76.3% (inactive),–
COc1cccc(C(=O)Nc2ccc(S(=O)(=O)N(Cc3ccccc3)c3ccccc3)cc2)c1,-26.8% (inactive),–
COc1ccc(S(=O)(=O)NCCc2cc3ccc(C)c(C)c3[nH]c2=O)cc1,-25.6% (inactive),–
COc1ccc(C(=O)Nc2ccc(S(=O)(=O)N(Cc3ccccc3)c3ccccc3)cc2)cc1,-92.2% (inactive),–
Cc1cccc(N2CCN(S(=O)(=O)c3ccc4c(c3)CCCN4C(=O)C3CCC3)CC2)c1C,-65.5% (inactive),–
CCOC(=O)C1CCC(CN(Cc2c(Cl)cccc2Cl)S(=O)(=O)c2ccc(Cl)cc2)CC1 (centres undefined),-73.4% (inactive),–
Cc1ccc(-c2nnc(Nc3ccc(F)cc3)c3ccccc23)cc1S(=O)(=O)NC(C)C,-23.9% (inactive),–
COc1cc(OC)c(C2C=C(c3ccc(C)cc3)Nc3c(C(=O)Nc4ccccc4)cnn32)cc1OC (centres undefined),0.432% (inactive),–
Cc1ccc(Cl)cc1N1CCN(C(=O)c2cnc(N3CCOCC3)c3ccccc23)CC1,-34.6% (inactive),–
CC(=O)c1cccc(NS(=O)(=O)c2cccc(S(=O)(=O)c3ccc(Br)cc3)c2)c1,-75.3% (inactive),–
COC(=O)[C@]12CCC(C)(C)C[C@@H]1[C@@H]1C(=O)C=C3[C@@]4(C)C=C(C#N)C(=O)C(C)(C)[C@@H]4CC[C@@]3(C)[C@]1(C)CC2,-17% (inactive),–
CC(=O)c1ccc(N2CCN(c3ncnc4onc(C)c34)CC2)cc1,-93.4% (inactive),–
CCOc1ccc(CCNC(=O)c2ccc(CS(=O)(=O)Cc3ccccc3Cl)o2)cc1OCC,-32% (inactive),–
COc1ccc(NC(=O)Cn2c(=O)oc3cc(S(=O)(=O)N4CCCCCC4)ccc32)cc1OC,-69% (inactive),–
CN(C)c1ccc(Nc2nc(N)n(C(=O)c3c(F)cccc3F)n2)cc1,–,30.1 µM (active)
CN(C)S(=O)(=O)c1ccc(C(=O)NCCSc2c(-c3ccc(Br)cc3)[nH]c3ccccc23)cc1,-13.9% (inactive),–
CCOc1ccc(-n2c(/C=C/c3cccc(F)c3)nc3cc(OC)c(OC)cc3c2=O)cc1,-47.7% (inactive),–
COc1ccc(CCNc2nc3c(c(=O)n(C)c(=O)n3C)n2Cc2ccc(F)cc2)cc1OC,-52.7% (inactive),–
CCOc1ccc(C(=O)Nc2ccc(-n3nncc3-c3ccc(OC)cc3)cc2)cc1,-27.6% (inactive),–
O=C(NCc1ccc(Cl)cc1)C1CCN(S(=O)(=O)c2ccc3c(c2)CCCN3C(=O)C2CCC2)CC1,-26.1% (inactive),–
C#C[C@]1(O)CC[C@H]2[C@H]3CCc4cc(OC)ccc4[C@H]3CC[C@@]21C,13.8% (inactive),–
CC(=O)c1ccc(NS(=O)(=O)c2ccc3[nH]c(=O)[nH]c3c2)cc1,–,7.57 µM (active)
COc1ccc(-c2noc(CSc3nc4ccccc4[nH]3)n2)cc1OC,-47.7% (inactive),–
